From PubChem BioAssay AID602295 (Broad Institute, 2012)
Active and inactive are the calls of the source.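 Rule for the calls: active = every separate test run called active, meaning the signal drops and a potency is fitted within twice the top valid dose; inconclusive = runs disagree, poor fit, or flat partial inhibition; inactive = all runs inactive, flat, opposite direction or too weak.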

Target: Mitogen-activated protein kinase 3 (Homo sapiens) (UniProt P27361)
Assay: inhibition of MAPK3 kinase activity – biochemical, ADP-Glo luminescence, cherry pick, set 2, selectivity assay for Dyrk1A inhibitor NFAT project, dose response (AID 602295)
Settings: ERK1 kinase, 120 min; series mostly up to 10 µM

Sequence of Mitogen-activated protein kinase 3 (Homo sapiens) (P27361 whole entry, looked up): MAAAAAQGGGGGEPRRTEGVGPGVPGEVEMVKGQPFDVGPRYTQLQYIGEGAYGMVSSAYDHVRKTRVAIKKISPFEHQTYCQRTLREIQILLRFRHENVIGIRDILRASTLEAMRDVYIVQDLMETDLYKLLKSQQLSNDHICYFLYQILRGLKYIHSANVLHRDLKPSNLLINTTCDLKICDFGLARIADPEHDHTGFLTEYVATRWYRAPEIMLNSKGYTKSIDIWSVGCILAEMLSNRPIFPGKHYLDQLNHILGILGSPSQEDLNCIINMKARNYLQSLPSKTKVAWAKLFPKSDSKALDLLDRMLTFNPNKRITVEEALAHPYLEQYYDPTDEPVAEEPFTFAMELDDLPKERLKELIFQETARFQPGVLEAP

Structure (SMILES)	outcome
Clc1cc(Cl)cc(CNc2cc(-c3ccc4c(c3)OCO4)ncn2)c1	inactive
Cc1noc(NS(=O)(=O)c2ccc(NC(=O)c3oc4ccc(Cl)cc4c3C)cc2)c1C	inactive
COc1cccc(-c2sc3ccccc3c2-c2ccc(OCCN3CCCC3)cc2)c1	inactive
N#Cc1c(C(F)(F)F)cc(-c2cccc(Cl)c2)[nH]c1=O	inactive
COc1cccc(NC(=O)Nc2ccc3c(c2)N(C)C(=O)CS3)c1	inactive
O=C(Nc1nc(-c2ccc3c(c2)OCCO3)cs1)c1ccco1	inactive
Cc1c(-c2ccnc(NCc3cccnc3)n2)sc(=O)n1C	inactive
CN(C)S(=O)(=O)c1ccc(Cl)c(C(=O)Nc2cccc3ncccc23)c1	inactive
CC1Cc2ccccc2N1c1ncnc2nc[nH]c12 (stereo not drawn)	inactive
CN(C)c1ccc(-c2nccc(NCc3cccs3)n2)cc1	inactive
c1csc(CCNc2ncnc3ccc(-c4ccc5c(c4)OCO5)cc23)c1	inactive
c1coc(CCNc2ncnc3ccc(-c4ccc5c(c4)OCO5)cc23)c1	inactive
CN(Cc1nccs1)c1ncnc2ccc(-c3ccc4c(c3)OCO4)cc12	inactive
CSCC(=O)Nc1nc(-c2ccc3c(c2)OCCO3)cs1	inactive
O=[N+]([O-])c1cc(Nc2nccc(-c3ccc4c(c3)OCO4)n2)cc(C(F)(F)F)c1	inactive
CCCC(=O)Nc1nc(-c2ccc3c(c2)OCCO3)cs1	inactive
CCCNc1ncnc2ccc(-c3ccc4c(c3)OCO4)cc12	inactive

Structure (SMILES)	outcome
O=C(CSc1nnnn1-c1ccc(O)cc1)Nc1ccc(N2CCOCC2)c(Cl)c1	inactive
COc1cccc(Nc2nc(-c3ccc(O)cc3)cs2)c1	inactive
COc1ccc2c(Cl)c(C(=O)NCc3ccco3)sc2c1	inactive
Cc1ccsc1CN(C)c1ncnc2ccc(-c3ccc(CO)o3)cc12	inactive
CCOC(=O)c1ccc(-c2ccc3ncnc(NCc4ccc(C)o4)c3c2)o1	inactive
c1cncc(CNc2nccc(-c3ccc4[nH]ncc4c3)n2)c1	inactive
Cc1noc(NS(=O)(=O)c2ccc(NC(=O)c3oc4ccc(F)cc4c3C)cc2)c1C	inactive
c1cncc(CNc2nccc(-c3ccc4cn[nH]c4c3)n2)c1	inactive
COc1ccc(C(=O)c2sc(Nc3ccccc3F)nc2N)cc1	inactive
COCCNC(=O)c1ccc2c(c1)nc(C)n2-c1cccc(F)c1	inactive
Brc1ccc(CNc2nccc(-c3ccc4c(c3)OCO4)n2)cc1Br	inactive
COc1ccc(-c2[nH]ncc2-c2ccc3c(c2)OCCO3)c(O)c1	inactive
COc1cc(C(=O)Nc2cccc(-c3nncn3C)c2)cc(OC)c1OC	inactive
Fc1c(-c2ccc3ncnc(NCc4cccs4)c3c2)ccc2c1OCO2	inactive
NC(=O)c1c(NC(=O)c2ccc(N3C(=O)CCC3=O)cc2)sc2c1CCCC2	inactive
CN(C)S(=O)(=O)c1ccc(NC(=O)c2cc3ccccc3o2)cc1	inactive
